From PubChem BioAssay (NCI) come the findings set out here.

SMILES strings stand for the structures. The panel holds about 83,000 compounds, 20% with a hit somewhere; the sample as a whole holds those more often.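 Compound tested at a single concentration for 48 hours in 96-well plates; a percent growth value below 10 was scored as active.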 Unmarked numbers belong to inactive results. Active and inactive are the calls of the source.

Test systems include T-47D breast; BT-549 breast; MDA-MB-435 melanoma; MCF7 breast; HCT-116 colon; HCC-2998 colon; KM12 colon; MDA-MB-468 breast; SW-620 colon.
What all share (assay): NCI-60 one-dose screen, 48 h (100 = growth as untreated, 0 = no growth, -100 = all killed)
Details in all cases: 10 µM unless noted

For the compound `COc1cc(CNC(=O)C[C@H](C)CCC=C(C)C)ccc1OCc1cn(-c2ccc(Cl)cc2Cl)nn1`, the growth with T-47D breast was 60.2%; in the test with BT-549 breast, 83.7%; in the test with MDA-MB-435 melanoma, 98.2%; with MCF7 breast it was 67.5%; in the test on HCT-116 colon it was 53.1%; in the test on HCC-2998 colon, 92.5%. The growth in the test on KM12 colon was 93.1%; with MDA-MB-468 breast it was 50.4%.

Turning to `O=C(CSc1nc2sc3c(c2c(=O)n1-c1ccc(Cl)cc1)CCCC3)N/N=C/C=C/c1ccccc1`, the growth in the test on T-47D breast is -24.5% (active); with BT-549 breast, -73.7% (active); with MDA-MB-435 melanoma, -50.1% (active); in the test on MCF7 breast it was 12.6%; in the test with HCT-116 colon, -13.5% (active); in the test on HCC-2998 colon it was 6.29% (active). For the same compound, in the test with KM12 colon, the growth is 39.9%.

As to `CCCn1c(NC(=O)c2cccc(C(N)=O)c2)nc2cc(CN3CCCCC3)ccc21`, the growth in the test on T-47D breast is 86.6%; in the test with BT-549 breast it was -10.8% (active); in the test on MDA-MB-435 melanoma, 101%; in the test on MCF7 breast, 71.5%; in the test with HCT-116 colon, 5.91% (active); with HCC-2998 colon, 116%. Also, the figures for the growth with KM12 colon and in the test with MDA-MB-468 breast were 22.8% and 82.5%, respectively.

Turning to `Nc1nc(-c2ccccc2)c(N=Nc2ccc(Cl)cc2Cl)s1`, the growth in the test with T-47D breast is 25.4%; with BT-549 breast it was -47.2% (active); in the test with MDA-MB-435 melanoma it was -51.7% (active); in the test on SW-620 colon, -59.7% (active); with HCT-116 colon it was -80.6% (active); with HCC-2998 colon, -87.7% (active). For the same compound, the growth was -70.8% (active) in the test on KM12 colon and -63.3% (active) with MDA-MB-468 breast.

With `FC(F)(F)c1cc2c(Cl)ncnc2n1CCC1CCOCC1`, the growth with T-47D breast was 66.6%; in the test on BT-549 breast it was -41.1% (active); with MDA-MB-435 melanoma, -29.6% (active); in the test on MCF7 breast, 34.7%; in the test on HCT-116 colon, -53.5% (active); in the test with HCC-2998 colon, -90.6% (active). For the same compound, the results for the growth in the test with KM12 colon and in the test with MDA-MB-468 breast were 64.3% and -82.9% (active), respectively.

For the compound `NS(=O)(=O)c1cccc(Nc2nc(SCC(=O)c3ccc(F)cc3)nc3ccccc23)c1`, the growth in the test with T-47D breast was -7.28% (active); in the test with BT-549 breast it was -5.16% (active); in the test on MDA-MB-435 melanoma it was -18% (active); in the test on MCF7 breast it was 2.1% (active); in the test with HCT-116 colon, 5.03% (active); in the test with HCC-2998 colon, 16%. Also, the values for the growth in the test with KM12 colon and with MDA-MB-468 breast were -1.98% (active) and -9.09% (active), respectively.

For `O=C(NNC(=O)c1ccc(OCc2nc3ccc(Cl)cc3[nH]2)cc1)Nc1ccc(Cl)c(Cl)c1`, the growth was -1.89% (active) in the test with T-47D breast; 119% in the test with BT-549 breast; 26.7% in the test with MDA-MB-435 melanoma; 47% in the test on SW-620 colon; 26.1% with HCT-116 colon; 70.1% in the test with HCC-2998 colon. In addition, the values for the growth in the test with KM12 colon and in the test on MDA-MB-468 breast were 33.8% and -14.8% (active), respectively.

For `S=C(NCCc1ccccc1)Nc1ccc(OCc2nc3ccc(Cl)cc3[nH]2)cc1`, the growth with T-47D breast was 34.9%; in the test on BT-549 breast it was 45.9%; in the test with MDA-MB-435 melanoma, 36.6%; with MCF7 breast, 7.94% (active); with HCT-116 colon, 18.9%; in the test on HCC-2998 colon it was 3.57% (active). Moreover, the growth in the test with KM12 colon was 18.6%; with MDA-MB-468 breast, 21.7%.

As for `CCN1C(=O)N(CC)C2NNC(Sc3c(C(=O)O)c4ccccc4n(CCC(C)C)c3=O)=NC21` (centres undefined), the growth with T-47D breast is 73.5%; in the test with MDA-MB-435 melanoma, -53.6% (active); with SW-620 colon, 28.4%; with MCF7 breast it was 9.16% (active); with HCT-116 colon it was 3.95% (active); in the test on HCC-2998 colon it was 3.88% (active). Further, the figures for the growth with KM12 colon and with MDA-MB-468 breast were 21.3% and 7.98% (active), respectively.

Consider `COC(=O)c1cc(C(=O)C(F)(F)F)n2c3ccccc3c3ccccc3c12`, for which the growth in the test with T-47D breast was 64.4%; with BT-549 breast, 85.9%; with MDA-MB-435 melanoma, 96.2%; with MCF7 breast it was 80.8%; with HCT-116 colon it was 48%; in the test with HCC-2998 colon, 108%. In addition, the growth with KM12 colon is 100%; in the test with MDA-MB-468 breast it was 60.8%.

In the case of `O=C(Nc1ccc(-c2ccc3c(c2)NC(=O)/C3=C\c2ccc[nH]2)cc1)Nc1ccc(Cl)c(Cl)c1`, the growth is 18.8% with T-47D breast; 62.6% in the test on MDA-MB-435 melanoma; 16.7% with SW-620 colon; 9.81% (active) in the test with MCF7 breast; 35.3% with HCT-116 colon; 83.5% in the test with HCC-2998 colon. In the test with KM12 colon, the growth is 8.6% (active).

Consider `O=C(NC(=S)N1CCN(c2ncnc3c2cnn3-c2ccccc2)CC1)c1ccc(Br)cc1`, for which the growth in the test on T-47D breast was 73.1%; in the test on MDA-MB-435 melanoma it was 80.3%; in the test on SW-620 colon, 81.7%; in the test on MCF7 breast, 49.8%; in the test on HCT-116 colon, 60.3%; with HCC-2998 colon it was 90.5%. The growth is 92.5% with KM12 colon and 78% with MDA-MB-468 breast.

Regarding `Clc1ccc(CNc2nc(SCCN3CCOCC3)nc3c2cnn3CC(Cl)c2ccc(Br)cc2)cc1` (centres undefined), the growth in the test on T-47D breast is 22.4%; in the test on MDA-MB-435 melanoma, 27.6%; in the test with SW-620 colon it was 19.2%; with MCF7 breast, 10.1%; in the test with HCT-116 colon it was 22.7%; with HCC-2998 colon it was 30.9%. Further, the growth in the test on KM12 colon is 28%.

As to `Oc1ccc(Cl)c(Nc2nc(SCCN3CCOCC3)nc3c2cnn3CC(Cl)c2ccc(Br)cc2)c1` (centres undefined), the growth was 0% (active) with T-47D breast; 12% with MDA-MB-435 melanoma; 30.4% in the test with SW-620 colon; 5.55% (active) in the test with MCF7 breast; 13.8% in the test on HCT-116 colon; 9.56% (active) in the test on HCC-2998 colon. Moreover, the results for the growth with KM12 colon and with MDA-MB-468 breast were 17.1% and -26.7% (active), respectively.

`COc1ccc2[nH]c(=O)c(CSc3ccccc3Nc3nccc(-c4ccc5c(c4)OCO5)n3)cc2c1`: the growth in the test on T-47D breast was 52%; with MDA-MB-435 melanoma, 74.5%; in the test with SW-620 colon it was 106%; in the test on MCF7 breast it was 68.2%; in the test with HCT-116 colon, 70%; in the test on HCC-2998 colon, 110%. Further, the growth was 89.7% in the test on KM12 colon and 66.5% in the test with MDA-MB-468 breast.

In the case of `O=C(NN1C(=O)/C(=C/C=C/c2ccc([N+](=O)[O-])o2)SC1=S)c1ccncc1`, the growth in the test with T-47D breast was -59.4% (active); in the test with MDA-MB-435 melanoma it was -83.7% (active); in the test on SW-620 colon, -69.6% (active); with MCF7 breast, -53.4% (active); with HCT-116 colon, -41.5% (active); in the test on HCC-2998 colon it was -96.2% (active). The growth with KM12 colon was -94.3% (active).
